Source: the supplement of paper PMC12669032
Unmarked numbers belong to inactive results.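 The calls were made as follows: active = AUC reduced over 20% with Padj below 0.05 in at least 2 of 3 replicates; inactive = otherwise.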

Assays:
Assay in all cases: growth AUC relative to DMSO control (median of replicates) (fraction); higher = more growth (less inhibition), active = hit call of the paper
Conditions in all cases: 20 µM; 24 h
Coprococcus comes = test system: Coprococcus comes
Summary of the method: (§1)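 Gut bacterial monocultures were grown anaerobically at 37 °C in mGAM, starting at OD600 0.05, with 20 µM compound (1% DMSO) in round-bottom 96-well plates under pierced gas-permeable seals. OD600 was read hourly for 24 h. Area under the growth curve (minimum OD set to 0) was normalised to the plate median of DMSO controls, or to row and column medians on the industrial chemical plate. The value is the median of three biological replicates grown on separate days.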

Escherichia coli ED1a = test system: Escherichia coli ED1a
Summary of the method: as §1

Escherichia coli IAI1 = test system: Escherichia coli IAI1
Summary of the method: as §1

Eubacterium rectale = test system: Eubacterium rectale
Summary of the method: as §1

[1] = test system: Fusobacterium nucleatum subsp. animalis
Summary of the method: as §1

Lactobacillus gasseri = test system: Lactobacillus gasseri
Summary of the method: as §1

Lactobacillus paracasei = test system: Lactobacillus paracasei
Summary of the method: as §1

Odoribacter splanchnicus = test system: Odoribacter splanchnicus
Summary of the method: as §1

[2] = test system: Parabacteroides distasonis
Summary of the method: as §1

Parabacteroides merdae = test system: Parabacteroides merdae
Summary of the method: as §1

Roseburia intestinalis = test system: Roseburia intestinalis
Summary of the method: as §1

Streptococcus salivarius = test system: Streptococcus salivarius
Summary of the method: as §1

Compound	growth AUC (Coprococcus comes)	growth AUC (Escherichia coli ED1a)	growth AUC (Escherichia coli IAI1)	growth AUC (Eubacterium rectale)	growth AUC [1]	growth AUC (Lactobacillus gasseri)	growth AUC (Lactobacillus paracasei)	growth AUC (Odoribacter splanchnicus)	growth AUC [2]	growth AUC (Parabacteroides merdae)	growth AUC (Roseburia intestinalis)	growth AUC (Streptococcus salivarius)
CCC(C)c1cc([N+](=O)[O-])cc([N+](=O)[O-])c1OC(=O)OC(C)C (stereo not given)	0.867	0.911	0.929	1.02	0.611 (active)	0.859	0.951	1.09	0.979	0.929	0.692 (active)	0.901
O=C(O)Cc1cccc2ccccc12	0.941	0.959	0.991	1.02	1.01	0.949	1.02	0.953	0.987	1.01	1.04	0.99
CCc1cccc(C)c1N(COC(C)C)C(=O)CCl	1.03	1.05	1.01	1.04	0.961	0.99	1.07	1.1	1.04	0.982	1.01	1.01
CCOC(=O)C(C)Oc1ccc(Oc2cnc3cc(Cl)ccc3n2)cc1 (stereo not given)	1.01	0.997	1.04	1.09	1.03	1.04	0.95	1.02	0.971	0.956	1.02	1.05
CC(C)N(C)S(=O)(=O)NC(=O)c1cc(-n2c(=O)cc(C(F)(F)F)[nH]c2=O)c(F)cc1Cl	0.971	0.995	1	0.959	1.08	1.03	0.893	1.03	0.961	1.02	0.987	1.01
COC(=O)c1ccc(C(=O)OC)cc1	0.981	1	0.989	1	1.01	0.981	0.958	0.989	0.993	0.993	0.997	0.951
CCCCC(CC)CN1C(=O)C2C(C1=O)[C@H]1C=C[C@@H]2C1 (mixture of isomers)	1.03	1.01	1.03	0.93	1.01	1.06	1.04	1.03	0.79 (active)	0.977	1.07	1
CCC([O-])=C1C(=O)CC(C(=O)[O-])CC1=O.[Ca+2] (stereo not given)	0.957	1	0.972	1.13	1.11	1.06	0.91	0.976	0.993	0.996	1.12	0.917
CC(C)N(C(=O)C(=O)O)c1ccccc1	1.03	1.06	1.05	1.11	1.09	1.07	1.02	1.05	1.07	1.03	1.02	1.02
[S]	0.956	0.976	0.963	1.04	1.01	0.959	1.01	1.03	0.986	1	0.952	0.997
CN(C)C(=O)Nc1ccccc1	0.965	0.951	0.978	0.978	0.961	1.03	0.949	1.04	1.05	1.02	0.983	0.969
Oc1c(Cl)cc(Cl)c(Cl)c1Cc1c(O)c(Cl)cc(Cl)c1Cl	0.19 (active)	0.867	0.856	0.0106 (active)	0.078 (active)	0.037 (active)	0.0796 (active)	0.018 (active)	0.026 (active)	0.0156 (active)	0.0498 (active)	0.0329 (active)
COc1nc(C)nc(NC(=O)NS(=O)(=O)c2ccccc2OCCCl)n1	1.02	0.948	1	0.987	0.953	0.933	0.982	1	0.98	0.97	1	0.992
CC(C)(C)Nc1nc(N)nc(Cl)n1	0.999	1.03	0.998	0.979	1	0.974	0.987	0.995	1.02	0.97	1.01	0.975
CCC/C(=N\OCC(C)Oc1ccc(Cl)cc1)C1=C(O)CC(C2CCCSC2)CC1=O (stereo not given)	0.979	0.98	0.987	0.906	0.913	1.02	0.706	1.07	0.885	0.938	1.02	0.94
C[C@@]1(c2ccccc2)NC(=O)N(Nc2ccccc2)C1=O	1.03	1.02	1.01	0.948	1	1.05	0.955	0.993	1.02	0.996	0.958	1.02
CCCCN(C)C(=O)Nc1ccc(Cl)c(Cl)c1	1.04	1.01	1	1.04	1.01	0.965	0.98	0.901	0.816	0.932	0.956	0.971
O=C(NC(=O)c1c(F)cccc1F)Nc1cc(C(F)(F)F)cc(C(F)(F)F)c1Cl	0.932	0.949	0.971	0.941	0.989	1.33	0.861	0.936	0.948	0.951	0.942	0.922
CN(C)C(=O)Nc1ccc(Oc2ccc(Cl)cc2)cc1	0.938	0.95	0.938	1.24	0.849	0.926	1.08	1.1	0.937	0.918	0.874	0.94
O=C1NCC[n+]2ccccc21.[Br-]	1.02	0.966	0.978	1.07	0.908	0.882	0.961	0.968	0.923	0.972	0.992	0.987
CN(C)C(=O)c1cccnc1S(N)(=O)=O	1.03	1.05	1.04	1.02	1.02	1.06	1.04	1.02	1.01	1	1.03	0.978
COC(=O)C(C)Oc1ccc(Oc2ccc(C(F)(F)F)cn2)cc1 (stereo not given)	0.977	1.02	1.02	1.06	1.12	0.958	0.98	1.02	0.821	0.963	0.956	0.96
NC(Cn1cncn1)C(=O)O (stereo not given)	1.01	0.966	0.976	0.93	0.94	0.999	0.977	0.967	1.05	1.01	1	0.998
O=[N+]([O-])c1ccc(O)cc1	0.973	1.01	0.994	0.994	0.979	0.985	0.987	1.01	0.99	0.99	1.14	1
C#CCN(C)c1c(C#N)cnn1-c1nn2c(c1Cl)CCCC2	0.998	0.999	1.02	1.07	0.972	1.05	1.05	1.05	0.98	1.01	1.02	1.03

Compound	growth AUC (Coprococcus comes)	growth AUC (Escherichia coli ED1a)	growth AUC (Escherichia coli IAI1)	growth AUC (Eubacterium rectale)	growth AUC [1]	growth AUC (Lactobacillus gasseri)	growth AUC (Lactobacillus paracasei)	growth AUC (Odoribacter splanchnicus)	growth AUC [2]	growth AUC (Parabacteroides merdae)	growth AUC (Roseburia intestinalis)	growth AUC (Streptococcus salivarius)
Cc1cccc(C)c1N(C(=O)CCl)C1CCOC1=O (stereo not given)	0.889	0.963	1.01	1.09	1.02	0.953	1.01	0.408	0.99	0.981	1.08	0.86
CC(C)OC(=O)N[C@H](C(=O)N[C@H](C)c1nc2ccc(F)cc2s1)C(C)C	1.06	0.989	1	1.13	1.16	0.859	1.03	1.02	0.847	1	0.975	0.959
CCCCCCCCOC(=O)COc1cc(Cl)c(Cl)cc1Cl	0.946	1.02	1.01	0.995	1.02	0.977	1.11	1.08	1.03	1.01	0.953	0.875
O=C(O)C1(C(=O)Nc2ccc(Cl)cc2Cl)CC1	1.01	1.02	1.02	0.98	1.03	0.955	0.999	0.994	0.909	1.01	1.02	1.01
Br[C@@H]1CC[C@@H](Br)[C@@H](Br)CC[C@@H](Br)[C@@H](Br)CC[C@H]1Br	0.934	0.897	0.979	1	1.01	0.947	0.996	0.983	0.682 (active)	0.931	1	0.521 (active)
c1ccc2[nH]c(-c3cscn3)nc2c1	0.96	1.01	0.989	0.878	0.97	1	0.991	0.962	0.974	0.972	0.998	0.937
CCOC(N)=O	1.03	1.01	1.03	1	1.04	1.02	1.02	0.955	1.1	1.03	1.05	1.01
COC(=O)c1ccc(C(F)(F)F)nc1S(=O)(=O)[N-]C(=O)Nc1nc(OC)cc(OC)n1.[Na+]	0.979	0.983	0.966	0.961	0.965	0.986	0.921	1.07	1	0.974	0.941	1.02
Nc1cc(Cl)nc(C(=O)O)c1Cl	1.03	1.04	1.02	1.01	1.03	0.961	1.24	1.05	1.03	1.02	1.01	1.03
COc1c(Cl)ccc(Cl)c1C(=O)O	1.01	0.99	0.986	0.912	0.914	1.26	0.919	0.978	1	1	0.976	1.03
CCCCCC(C)OC(=O)COc1ccc(Cl)c2cccnc12 (stereo not given)	0.795 (active)	0.933	0.989	0.177 (active)	1.01	0.865	0.925	1	0.741 (active)	0.943	0.931	0.877
COC(=O)C(C)Oc1cc(Cl)c(Cl)cc1Cl (stereo not given)	1	0.985	1.05	0.975	1.03	1.12	0.883	0.927	0.994	0.974	1.01	1.02
CCCCCCCC/C=C\CCCCCCCCCCCC(=O)O	0.96	1.02	1.01	0.983	1.02	0.979	0.991	1	0.914	1.01	0.973	0.898
COc1nc(N)nc(C(F)(F)F)n1	1.05	0.998	1	0.958	1.04	1.08	0.964	1.01	1.03	1.02	1.05	1
COc1cc(OC)nc(Sc2cccc3c2C(=O)OC3C)n1 (stereo not given)	1	0.984	0.999	1.02	0.965	1.06	1	1.09	0.904	0.968	0.988	0.977
CN(C)C=O	1.04	1.03	1.03	0.998	1.11	1.01	1.03	1.05	0.998	1.02	1.1	0.999
COc1cc(OC)nc(NC(=O)NS(=O)(=O)N(C)S(C)(=O)=O)n1	1	1.02	1.01	1.04	1.01	1.06	1.04	1.06	1.01	0.983	0.99	1.02
COc1cccc(N(C)C(=S)Oc2cccc(C(C)(C)C)c2)n1	0.954	0.997	0.982	0.896	0.971	1.06	0.707	1.11	0.951	0.933	0.984	0.967
O=C(O)CCCc1c[nH]c2ccccc12	1.01	0.955	0.962	1.07	0.971	0.832	0.884	0.989	0.922	0.984	0.96	1
CNC(=O)/C(=N/OC)c1ccccc1COc1cc(C(=O)O)ccc1C	0.984	1.05	0.978	0.963	0.949	1.1	0.98	0.987	1.01	0.973	0.996	0.995
CCCCOC(=O)COc1ccc(Cl)cc1Cl	0.991	0.981	1.03	0.979	1.08	1.06	0.839	0.946	0.994	0.979	1.04	1.01
CCc1ccc(O)cc1	0.934	1.02	0.997	0.988	1.13	0.963	0.84	0.979	1.02	0.968	0.919	0.946
CCCCCCC(C)OC(=O)C(C)Oc1ccc(Cl)cc1C (stereo not given)	0.994	0.985	0.999	0.96	0.956	1	0.909	1.03	1.01	0.989	0.986	0.973
Clc1ccc(C(c2ccccc2Cl)C(Cl)Cl)cc1 (stereo not given)	1.03	1	0.978	0.952	1.01	0.496	1.04	1.02	0.615 (active)	0.976	0.911	0.966
CCOC(=O)Cc1[nH]nc2ccc(Cl)cc12	0.976	1.02	1	1.03	1.08	1.02	0.917	1.08	0.983	1.03	1.14	1
